Molecules are shown by their SMILES. A number with no mark means an inactive call. Records with an inconclusive call do not appear. The source made the active and inactive calls. Unless noted, calls follow the shape of the dose curve; as a rule, active = well fitted curve in the direction sought with a large enough effect; inconclusive = small, poorly fitted or top-dose-only effect, or another doubt; inactive = no such curve, though single readings can be large; an effect the other way counts as inactive or inconclusive.

Experiment [1] can be described thus: AP1 Signaling Pathway (AID 357; active = well fitted curve in either direction with a large enough effect, not every such curve was filed as active;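 also: ME-180 reporter cells stimulated with EGF at its EC50 level; % is scaled to controls: 0 for no effect and ±100 for the full control effect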). To be noted: ME-180 AP-1-bla reporter, EGF-induced, beta-lactamase ratio, 5 h; at 7.69 µM (top of the series) unless noted. In short, it runs like this:
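AP-1-bla ME-180 cells, Opti-MEM + 0.5% dialyzed FBS, plated overnight 37 °C. Cpd titration + EC50 EGF, 5 h 37 °C. CCF4 2.5 h RT; ex 405, em 460/530 ratio → %activity, AC50.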

Experiment [2] has as its target Cytochrome P450 1A2 (Homo sapiens) (UniProt P05177). The experiment can be described thus: p450-cyp1a2 (AID 410; calls by dose curve; also: potency is read from the fitted curve at half-maximal effect). In short, it runs like this: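 20nM CYP1A2 with 100uM Luciferin-ME (at Km) in 100mM KPO4; compound preincubated 10 min, NADPH regeneration added, 60 min at room temperature. Luciferin quantified by luminescence after detection reagent; normalized to 57 uM furafylline.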

The nature of experiment [3]: Stat Signaling Pathway (AID 446; active = well fitted curve in either direction with a large enough effect, not every such curve was filed as active;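 also: ME-180 cervical cancer cells given 40 pM IL-6 alongside compound; SIE-controlled beta-lactamase reporter measured as 460/530 nm FRET emission ratio; % is scaled to controls: 0 for no effect and ±100 for the full control effect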). To be noted: ME-180 (cervical carcinoma) SIE beta-lactamase reporter, IL-6 stimulated, 5 h; at 7.69 µM (top of the series) unless noted. A digest of the protocol:
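ME-180 cells carrying a SIE-driven beta-lactamase reporter are stimulated with 40 pM IL-6 for 5 h at 37C in the presence of compound. The 460/530 nm FRET substrate ratio is read after 2.5 h at RT. Data are normalised to 300 pM IL-6 and to 125 nM JAK inhibitor controls.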

The target of experiment [4] is Glucocorticoid receptor (Homo sapiens) (UniProt P04150). The experiment can be described thus: GR-GFP Redistribution (AID 450;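 active = compounds whose dose series gives a full or clear partial fitted curve of increased nuclear translocation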; also: potency is read from the fitted curve at half-maximal effect). The following applies: U2OS GR-GFP nuclear translocation, laser cytometry, 2 h.
Chain of Glucocorticoid receptor (Homo sapiens) (P04150 whole entry, looked up, the tested form may be a part): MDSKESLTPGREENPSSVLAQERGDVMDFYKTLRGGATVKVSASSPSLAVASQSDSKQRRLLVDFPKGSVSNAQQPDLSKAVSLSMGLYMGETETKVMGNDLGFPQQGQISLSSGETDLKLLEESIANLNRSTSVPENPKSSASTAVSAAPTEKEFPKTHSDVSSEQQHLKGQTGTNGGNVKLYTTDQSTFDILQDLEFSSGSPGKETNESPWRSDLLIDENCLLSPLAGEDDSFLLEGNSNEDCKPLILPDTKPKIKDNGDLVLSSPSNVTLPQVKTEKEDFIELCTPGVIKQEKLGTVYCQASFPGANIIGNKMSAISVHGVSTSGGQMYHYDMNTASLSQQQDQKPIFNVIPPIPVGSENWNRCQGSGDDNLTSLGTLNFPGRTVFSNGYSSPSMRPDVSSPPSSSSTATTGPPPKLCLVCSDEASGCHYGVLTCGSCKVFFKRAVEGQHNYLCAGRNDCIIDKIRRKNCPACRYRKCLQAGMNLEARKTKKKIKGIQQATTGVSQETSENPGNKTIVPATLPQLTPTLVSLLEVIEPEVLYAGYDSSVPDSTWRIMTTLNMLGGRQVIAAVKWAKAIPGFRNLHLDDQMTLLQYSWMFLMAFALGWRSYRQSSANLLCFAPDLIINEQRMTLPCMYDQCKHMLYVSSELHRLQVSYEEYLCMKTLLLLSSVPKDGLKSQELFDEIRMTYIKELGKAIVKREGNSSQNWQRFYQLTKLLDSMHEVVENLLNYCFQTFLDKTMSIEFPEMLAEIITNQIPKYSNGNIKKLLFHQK
Experiment [5] has the same target. Kind of experiment: GR-EFC Redistribution (AID 451; calls by dose curve; also: potency is read from the fitted curve at half-maximal effect). To be noted: CHO-K1 GR-EFC translocation, beta-gal luminescence, 2 h. A digest of the protocol: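 CHO-K1 cells stably expressing nuclear-localized β-gal enzyme acceptor and GR fused C-terminally to the enzyme donor fragment; ligand-driven nuclear translocation restores β-gal by complementation. Compounds titrated up to 46 uM final, 2 h at 37 °C; luminescence read.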

Experiment [6] deals with Mitogen-activated protein kinase 10 (Mus musculus) (UniProt Q61831). The experiment can be described thus: JNK3 AlphaScreen Assay (AID 530; active = well fitted curve in either direction with a large enough effect, not every such curve was filed as active;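 also: kinase came from lysate of stimulated human HepG2 cells; signal reports phosphorylation of biotinylated GST-cJun 1-79 at Ser73 with 10 µM ATP; % is scaled to controls: 0 for no effect and ±100 for the full control effect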). In short, it runs like this: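 Inhibitors reduce antibody binding to phosphorylated biotin-cJun, lowering AlphaScreen luminescence. Lysates from HepG2 cells pre-activated by IL-1beta plus TNF-alpha supplied JNK3; compounds were titrated.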

The target in experiment [7] is 3',5'-cyclic-AMP phosphodiesterase 4B (Homo sapiens) (UniProt Q07343). The experiment can be described thus: qHTS Assay for Inhibitors of PDE-IV (AID 607; active = well fitted activation curve with a large enough effect in the main read-out, with a control signal flat, not every such curve was filed as active; also: % of control where 0% means no effect). In short, it runs like this:
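HEK293 ACTOne cells with CNG channel (1000/well), endogenous PDE4; membrane potential dye, compounds up to 22.9 uM final. Fluorescence Ex 535/Em 590; RO 20-1724 (100 uM final) as reference.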
(Quantitative high-throughput screening tests each substance at several concentrations.)

Experiment [8] concerns the target Cytochrome P450 3A4 (Homo sapiens) (UniProt P08684). The experiment can be described thus: qHTS Assay for Inhibitors and Substrates of Cytochrome P450 3A4 (AID 884). Also: potency is read from the fitted curve at half-maximal effect; nearly all actives have a fitted effect of over 50% in size. A digest of the protocol:
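20 nM human CYP3A4 with 25 uM Luciferin-PPXE (at KM) in 200 mM KPO4, preincubated 10 min with compound; NADPH regeneration started a 60 min RT reaction. Luciferin detected by luminescence, normalized to 57 uM ketoconazole as full inhibition.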

For experiment [9] the target is unchanged. The experiment can be described thus: qHTS Assay for Activators of Cytochrome P450 3A4 (AID 885). Also: nearly all actives have a fitted effect of over 65% in size. A digest of the protocol:
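Human CYP3A4 (20 nM) with Luciferin-PPXE at 25 uM (its KM) in 200 mM KPO4; 10 min compound preincubation, then NADPH regeneration and 60 min reaction at RT. Luciferin read by luminescence; normalized to 57 uM ketoconazole full inhibition.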

The target of experiment [10] is Dual specificity protein kinase CLK4 (Homo sapiens) (UniProt Q9HAZ1). Kind of experiment: qHTS Assay for Inhibitors of CDC-like Kinase 4 (Kinase-Glo Assay) (AID 1770). Also: nearly all actives have a fitted effect of over 65% in size. Also: potency is read from the fitted curve at half-maximal effect. In short, it runs like this:
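Substrate mix (RS peptide 100 uM, ATP 1 uM) dispensed, compound pinned in, then Clk4 added to 25 nM final. Incubated 4.5 h at RT; Kinase-Glo reagent added, luminescence read after 5 min.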

Experiment [11] shares this target. Kind of experiment: qHTS Assay for Inhibitors of CDC-like Kinase 4 (ADP-FP Assay) (AID 1795).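 Also: recombinant human CLK4 phosphorylating RS repeat peptide at 1 µM ATP; % is scaled to controls: 0 for no effect and ±100 for the full control effect; nearly all actives have a fitted effect of over 60% in size.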 In short, it runs like this:
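Clk4 6.25 nM; RS peptide 100 uM; ATP 1 uM; 25 mM Tris pH 7.5, 10 mM MgCl2; 1 h reaction. ADP detected via antibody/orange tracer FP displacement; TG003 positive control.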

For experiment [12], the target named is Ubiquitin carboxyl-terminal hydrolase 1 (Homo sapiens) (UniProt O94782). The experiment can be described thus: Inhibitors of USP1/UAF1: Pilot qHTS (AID 504865).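 Also: rhodamine fluorescence freed from ubiquitin-rhodamine substrate followed over time; top concentration of the series differs between compounds; % is scaled to controls: 0 for no effect and ±100 for the full control effect; nearly all actives have a fitted effect of over 35% in size.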 A digest of the protocol:
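In 50mM HEPES pH 7.8 containing 0.5mM EDTA, 1mM TCEP, 0.1 mg/ml BSA and 0.01% Tween-20, 1nM USP1/UAF1 is exposed to compound for 15 min, then Ub-Rho (150nM final) is added and fluorescence is read over time.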

Experiment [13] can be described thus: Primary qHTS for small molecule stabilizers of the endoplasmic reticulum resident proteome: Secreted ER Calcium Modulated Protein (SERCaMP) assay (AID 1508630). Also: % is scaled to controls: 0 for no effect and ±100 for the full control effect. A digest of the protocol: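 GLuc-SERCaMP-expressing SH-SY5Y cells, pretreated 16 h with compound, are challenged with thapsigargin to empty ER calcium stores; after 4 h, coelenterazine is added directly to the medium and luminescence is imaged.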

For experiment [14], the target named is Rap guanine nucleotide exchange factor 3 (Homo sapiens) (UniProt O95398). The experiment can be described thus: Confirmatory qHTS for antagonist of cAMP-regulated guanine nucleotide exchange factor 3 (EPAC1) (AID 1645880).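 Also: plate controls were DMSO only for no effect and full effect of the ATA control for full effect; nearly all actives have a fitted effect of over 55% in size.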 In short, it runs like this:
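Nucleotide exchange uses 100 nM EPAC1, 250 nM RAP1B-BODIPY-GDP and 50 uM GDP, with compounds in a concentration-titration series. After 5 min at room temperature, fluorescence (480 nm ex/540 nm em) is read every 5 min for 30 min. Data are normalized to control ATA and DMSO.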

For experiment [15] the target is unchanged. Kind of experiment: Confirmatory qHTS for agonist of cAMP-regulated guanine nucleotide exchange factor 3 (EPAC1) (AID 1645881).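 Also: EPAC1 catalysed release of BODIPY-GDP from Rap1B seen as fluorescence loss; 100% = effect of cAMP agonist control; nearly all actives have a fitted effect of over 75% in size.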
Experiment [16] addresses Rap guanine nucleotide exchange factor 4 (Homo sapiens) (UniProt Q8WZA2). The experiment can be described thus: Confirmatory qHTS for agonist of cAMP-regulated guanine nucleotide exchange factor 4 (EPAC2) (AID 1645884).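 Also: nucleotide exchange releases bodipy-GDP from Rap1 and this lowers its fluorescence; nearly all actives have a fitted effect of over 65% in size.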 Also: potency is read from the fitted curve at half-maximal effect.
Experiment [17] has the same target. The experiment can be described thus: Confirmatory qHTS for antagonist of cAMP-regulated guanine nucleotide exchange factor 4 (EPAC2) (AID 1645885). Also: % is scaled to controls: 0 for no effect and ±100 for the full control effect; nearly all actives have a fitted effect of over 25% in size.
Experiment [18] in a line: NFAT Signaling Pathway (AID 444; active = well fitted curve in either direction with a large enough effect, not every such curve was filed as active). To be noted: Jurkat NFAT-bla M1, carbachol, beta-lactamase ratio, 5 h; at 7.69 µM (top of the series) unless noted. A digest of the protocol: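 Jurkat cells carrying an NFAT-driven β-lactamase reporter and co-transfected muscarinic M1 receptor were treated with compound plus carbachol (1 uM final, an EC50 level) for 5 h at 37 °C. CCF4 loading followed for 1 h at RT; 460/530 nm ratio gave %activity.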

For experiment [19], the target named is Lysosomal acid glucosylceramidase (Homo sapiens) (UniProt P04062). The experiment can be described thus: Glucocerebrosidase-p2 (AID 348; in the data active = potency below about 10 µM; also: potency is read from the fitted curve at half-maximal effect). To be noted: purified GBA, blue fluorogenic substrate, 40 min. A digest of the protocol: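 Compounds titrated from 0.6 nM upwards against 0.2 nM enzyme in pH 5.9 citric acid/KH2PO4, taurocholate, tween-20; blue fluorogenic substrate 80 uM, 40 min room temperature, stopped and read Ex 365/Em 440 for AC50.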

Chain of Rap guanine nucleotide exchange factor 4 (Homo sapiens) (Q8WZA2 whole entry, looked up): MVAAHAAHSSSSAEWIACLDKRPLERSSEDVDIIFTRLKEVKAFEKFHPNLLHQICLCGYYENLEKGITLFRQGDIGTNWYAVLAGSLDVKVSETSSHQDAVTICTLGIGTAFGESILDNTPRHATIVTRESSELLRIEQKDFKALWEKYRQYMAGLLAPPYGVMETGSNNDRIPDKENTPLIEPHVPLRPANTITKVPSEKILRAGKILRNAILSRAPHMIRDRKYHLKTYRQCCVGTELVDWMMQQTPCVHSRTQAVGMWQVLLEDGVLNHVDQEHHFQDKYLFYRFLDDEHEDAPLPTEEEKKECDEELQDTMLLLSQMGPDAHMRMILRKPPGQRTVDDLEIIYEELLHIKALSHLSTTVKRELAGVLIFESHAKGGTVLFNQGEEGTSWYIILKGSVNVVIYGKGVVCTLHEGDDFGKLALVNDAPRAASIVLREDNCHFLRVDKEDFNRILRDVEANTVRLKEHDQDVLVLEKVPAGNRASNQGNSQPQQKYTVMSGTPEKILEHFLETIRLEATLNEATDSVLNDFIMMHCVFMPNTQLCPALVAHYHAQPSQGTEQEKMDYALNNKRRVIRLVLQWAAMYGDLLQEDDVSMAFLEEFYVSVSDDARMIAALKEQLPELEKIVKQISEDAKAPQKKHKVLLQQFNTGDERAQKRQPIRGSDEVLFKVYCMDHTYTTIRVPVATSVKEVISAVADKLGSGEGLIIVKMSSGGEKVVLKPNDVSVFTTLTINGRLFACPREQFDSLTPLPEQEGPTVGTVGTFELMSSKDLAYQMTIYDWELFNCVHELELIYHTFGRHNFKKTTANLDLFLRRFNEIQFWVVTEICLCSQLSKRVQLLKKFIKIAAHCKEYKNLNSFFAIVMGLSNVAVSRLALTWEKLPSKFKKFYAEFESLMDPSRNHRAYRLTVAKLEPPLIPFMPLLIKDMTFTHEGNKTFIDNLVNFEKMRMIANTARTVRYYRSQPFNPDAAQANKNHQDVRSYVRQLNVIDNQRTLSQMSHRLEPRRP
Chain of Cytochrome P450 1A2 (Homo sapiens) (P05177 whole entry, looked up): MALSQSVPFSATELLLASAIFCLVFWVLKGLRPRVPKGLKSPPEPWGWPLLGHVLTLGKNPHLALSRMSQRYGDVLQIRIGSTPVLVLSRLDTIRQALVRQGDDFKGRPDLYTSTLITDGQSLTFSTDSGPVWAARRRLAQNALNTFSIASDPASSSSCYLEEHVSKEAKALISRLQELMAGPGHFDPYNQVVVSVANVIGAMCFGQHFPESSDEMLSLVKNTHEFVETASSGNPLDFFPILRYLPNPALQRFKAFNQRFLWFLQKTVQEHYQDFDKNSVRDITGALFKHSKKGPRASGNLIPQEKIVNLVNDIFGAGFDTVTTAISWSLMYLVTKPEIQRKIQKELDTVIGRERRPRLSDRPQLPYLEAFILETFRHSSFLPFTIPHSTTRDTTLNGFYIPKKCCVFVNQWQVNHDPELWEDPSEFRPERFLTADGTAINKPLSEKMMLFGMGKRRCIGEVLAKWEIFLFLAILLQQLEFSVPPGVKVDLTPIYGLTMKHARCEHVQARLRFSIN
Chain of Cytochrome P450 3A4 (Homo sapiens) (P08684 whole entry, looked up): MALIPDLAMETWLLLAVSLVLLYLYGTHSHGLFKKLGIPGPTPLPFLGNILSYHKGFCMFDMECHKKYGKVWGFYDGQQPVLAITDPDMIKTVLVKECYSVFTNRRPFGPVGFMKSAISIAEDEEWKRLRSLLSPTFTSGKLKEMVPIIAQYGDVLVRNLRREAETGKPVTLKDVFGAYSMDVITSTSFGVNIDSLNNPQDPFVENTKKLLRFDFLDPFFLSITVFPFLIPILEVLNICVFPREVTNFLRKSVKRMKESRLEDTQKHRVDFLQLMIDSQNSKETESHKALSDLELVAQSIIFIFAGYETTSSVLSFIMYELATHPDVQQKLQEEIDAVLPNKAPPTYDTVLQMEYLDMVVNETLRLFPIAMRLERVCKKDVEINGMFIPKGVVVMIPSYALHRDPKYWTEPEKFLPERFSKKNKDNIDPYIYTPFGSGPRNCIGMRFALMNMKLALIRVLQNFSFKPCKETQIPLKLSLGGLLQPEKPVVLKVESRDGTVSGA
Chain of Dual specificity protein kinase CLK4 (Homo sapiens) (Q9HAZ1 whole entry, looked up): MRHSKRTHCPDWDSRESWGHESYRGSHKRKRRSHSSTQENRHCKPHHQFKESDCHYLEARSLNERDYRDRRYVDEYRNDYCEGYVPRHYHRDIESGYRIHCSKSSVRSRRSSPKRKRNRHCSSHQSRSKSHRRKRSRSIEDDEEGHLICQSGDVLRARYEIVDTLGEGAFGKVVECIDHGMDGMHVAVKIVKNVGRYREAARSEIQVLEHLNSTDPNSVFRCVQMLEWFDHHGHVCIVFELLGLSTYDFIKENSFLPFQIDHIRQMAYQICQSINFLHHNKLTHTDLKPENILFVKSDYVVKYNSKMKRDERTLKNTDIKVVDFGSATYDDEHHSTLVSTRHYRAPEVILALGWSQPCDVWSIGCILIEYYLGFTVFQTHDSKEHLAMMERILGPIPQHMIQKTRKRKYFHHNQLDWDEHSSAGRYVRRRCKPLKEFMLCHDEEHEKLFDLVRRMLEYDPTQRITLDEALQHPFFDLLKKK
Chain of Ubiquitin carboxyl-terminal hydrolase 1 (Homo sapiens) (O94782 whole entry, looked up): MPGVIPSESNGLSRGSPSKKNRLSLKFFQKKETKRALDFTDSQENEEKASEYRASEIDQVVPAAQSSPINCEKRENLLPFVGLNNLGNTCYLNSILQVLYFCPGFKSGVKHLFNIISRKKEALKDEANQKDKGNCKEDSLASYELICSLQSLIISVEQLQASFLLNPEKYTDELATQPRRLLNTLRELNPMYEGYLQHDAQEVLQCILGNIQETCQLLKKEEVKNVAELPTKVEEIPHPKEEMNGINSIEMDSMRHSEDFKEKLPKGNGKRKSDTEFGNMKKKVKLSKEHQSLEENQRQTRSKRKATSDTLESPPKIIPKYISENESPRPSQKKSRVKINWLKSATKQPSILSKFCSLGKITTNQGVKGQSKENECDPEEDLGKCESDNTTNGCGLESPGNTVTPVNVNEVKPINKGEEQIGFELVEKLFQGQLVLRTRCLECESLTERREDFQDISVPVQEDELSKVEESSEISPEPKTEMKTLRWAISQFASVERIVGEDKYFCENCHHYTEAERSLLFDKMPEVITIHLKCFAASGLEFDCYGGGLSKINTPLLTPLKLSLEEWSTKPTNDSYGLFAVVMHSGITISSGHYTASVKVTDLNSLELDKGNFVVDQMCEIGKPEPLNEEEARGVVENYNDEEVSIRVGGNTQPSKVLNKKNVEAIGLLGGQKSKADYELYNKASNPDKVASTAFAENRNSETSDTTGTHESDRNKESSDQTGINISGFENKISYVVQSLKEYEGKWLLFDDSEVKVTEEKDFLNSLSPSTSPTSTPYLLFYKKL
Chain of 3',5'-cyclic-AMP phosphodiesterase 4B (Homo sapiens) (Q07343 whole entry, looked up): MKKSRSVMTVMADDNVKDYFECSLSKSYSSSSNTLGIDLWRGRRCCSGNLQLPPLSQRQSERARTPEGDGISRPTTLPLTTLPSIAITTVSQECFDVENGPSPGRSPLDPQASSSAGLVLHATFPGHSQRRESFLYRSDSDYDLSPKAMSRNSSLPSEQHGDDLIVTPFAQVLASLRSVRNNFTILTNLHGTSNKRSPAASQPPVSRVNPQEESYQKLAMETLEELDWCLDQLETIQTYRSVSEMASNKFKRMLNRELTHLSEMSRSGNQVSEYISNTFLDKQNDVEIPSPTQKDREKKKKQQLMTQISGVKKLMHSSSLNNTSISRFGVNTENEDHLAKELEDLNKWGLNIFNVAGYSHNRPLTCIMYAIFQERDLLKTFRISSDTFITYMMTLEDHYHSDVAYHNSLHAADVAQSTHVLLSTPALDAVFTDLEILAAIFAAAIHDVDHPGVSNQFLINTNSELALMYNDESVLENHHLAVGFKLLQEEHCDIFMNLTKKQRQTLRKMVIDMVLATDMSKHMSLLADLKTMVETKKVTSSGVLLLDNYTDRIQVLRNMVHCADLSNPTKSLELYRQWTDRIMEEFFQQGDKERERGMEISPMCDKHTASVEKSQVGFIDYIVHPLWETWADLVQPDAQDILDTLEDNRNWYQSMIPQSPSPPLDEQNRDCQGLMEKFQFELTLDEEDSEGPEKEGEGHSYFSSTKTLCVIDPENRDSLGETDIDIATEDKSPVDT

`COc1ccccc1CNc1nc(-c2ccc3c(c2)OCO3)nc2ccccc12`: the activity change, negative = inhibition in experiment [1] is 24.7%. Moreover, the Potency in experiment [2] was 0.631 µM (active); in experiment [4], more than 46 µM; in experiment [5], more than 46 µM; in experiment [8] it was 1.26 µM (active). Moreover, in [3], the activity, negative = inhibition was -8.69%. Further, the Potency entry in experiment [6], in experiment [7], in experiment [9], in [10], in [11] and in experiment [12] was “inactive” each time. The Potency result in [14], in experiment [15], in experiment [16] and in [17] was “inactive” each time. Moreover, the result in [13] was inactive.

Take `c1ccc(CNc2ccnc(-c3ccc4c(c3)OCO4)n2)cc1`: the activity change, negative = inhibition is -19.4% in experiment [1] and 15.5% in experiment [18]. For the same compound, in experiment [3], the activity, negative = inhibition is -18.3%. Also, the Potency in experiment [5] was more than 46 µM; in experiment [8], 0.794 µM (active). Further, the Potency entry in [6], in experiment [9], in experiment [14] and in [17] was “inactive” throughout. The result in experiment [13] was inactive.

With `c1csc(CNc2ccnc(-c3ccc4c(c3)OCO4)n2)c1`, the Potency was 0.316 µM (active) in experiment [2], more than 46 µM in [4] and more than 46 µM in experiment [5]. In experiment [18], the activity change, negative = inhibition was 11.2%. Moreover, the activity, negative = inhibition in experiment [3] is -12.2%. In addition, the Potency entry in [6], in [9], in [12], in experiment [14] and in experiment [17] was “inactive” each time. Also, the result in experiment [13] was inactive.

Consider `COCCn1c(=O)c(-c2cccs2)nc2cnc(Nc3ccccc3)nc21`, for which the Potency in [19] is more than 11.4 µM; in [4], more than 9.22 µM. Moreover, the activity change, negative = inhibition in experiment [1] is 5.47%. In addition, the activity, negative = inhibition in experiment [3] is 14.8%. In addition, the Potency entry in experiment [6], in [14], in experiment [15] and in experiment [17] was “inactive” each time. For the same compound, the result in experiment [13] was inactive.

As for `COc1ccc(-c2nc3cnc(Nc4ccccc4)nc3n(CCC#N)c2=O)cc1`, the Potency in experiment [19] is more than 11.4 µM; in experiment [2] it was 0.501 µM (active); in experiment [5], more than 46 µM; in experiment [16], 70.6 µM (active). The activity change, negative = inhibition in experiment [1] is -3.18%. In [3], the activity, negative = inhibition is -4.64%. Besides, the Potency result in experiment [6], in experiment [14] and in experiment [17] was “inactive” throughout. The outcome in experiment [13] was inactive.

With `COc1ccc(C(=O)N2CCC3(CC2)CN(c2cccc(-c4ccccc4)c2)C3)cc1`, in experiment [1], the activity change, negative = inhibition is -18.9%. The activity, negative = inhibition in [3] was -19.1%. For the same compound, in experiment [5], the Potency is more than 46 µM. Besides, the Potency entry in experiment [7], in experiment [14], in [15], in experiment [16] and in experiment [17] was “inactive” in each case. For the same compound, the outcome in experiment [13] was inactive.

For the compound `COc1cccc(-c2cc(NCc3ccc(OC)cc3OC)ncn2)c1`, the Potency was more than 11.4 µM in experiment [19]; 2 µM (active) in experiment [2]; more than 46 µM in [4]; more than 46 µM in experiment [5]; 2.51 µM (active) in [8]; 31.6 µM (active) in experiment [10]. Moreover, the activity change, negative = inhibition in experiment [18] was -8.15%. For the same compound, the activity, negative = inhibition in experiment [3] is -9.18%. For the same compound, the Potency entry in experiment [6], in [7], in [9], in [11], in [12] and in [14] was “inactive” throughout. Besides, the Potency result in [15] is “inactive”. The result in [13] was inactive.

(Values after PubChem BioAssay (NCATS).)
